Compounds without any hit were thinned out: in the full panel of roughly 83,000, 20% have a hit.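 Values shown are percent growth following 48 h exposure of cells in 96-well plates to a single concentration of compound; below 10 was considered active.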 Values without a mark were called inactive. Activity calls are given as the source filed them.

In the experiment the test system is SK-MEL-2 melanoma. In words: NCI-60 one-dose screen, 48 h (100 = growth as untreated, 0 = no growth, -100 = all killed). The settings on record: 10 µM unless noted. On the procedure: Growth inhibition of the SK-MEL-2 human tumor cell line is measured as a screen for anti-cancer activity. Cells are grown in 96 well plates and exposed to the test compound for 48 hours. Compounds are tested at a single concentration, which is 10^-5 M for most compounds. The reported endpoint is percent growth (GI% or GIPRCNT), where numbers from 0 - 100% represent growth inhibition, and numbers from -100% - 0 represent cell death. For example, a value of 40 represents 60% growth inhibition. A value of 0 means no net growth occurred over the course of the experiment. A value of -40 indicates 40% of cells at the beginning of the experiment died by the end of the experiment. A value of -100 means all cells are dead at the end of the experiment.
NCI-60 Human Tumor Cell Lines Screen was performed using the standard one-dose NCI protocol, which is described in more detail at https://dtp.cancer.gov/discovery_development/nci-60/default.htm.
Compounds with GIPRCNT values below 10 were considered active. Activity score was based on GIPRCNT using the following formula: […]
Score is 0 for GIPRCNT values of 100 or above, 50 for GIPRCNT values of 0, and 100 for GIPRCNT values of -100.
For the compound `Nc1c(Cl)cc([N+](=O)[O-])cc1Br`, the growth was 121%.
As for `COc1cccc(/C=C2\COc3ccc(-c4ccccc4)cc3C2=O)c1`, the growth was -46.4% (active).
For `O=S(=O)(NCCNc1nccc(-c2c(-c3cccc(F)c3)nc3occn23)n1)c1cccc2ccccc12`, the growth was 58.3%.
The same measure for `COc1cccc2c1C(=O)c1c(O)c3c(c(O)c1C2=O)C[C@@](O)(C(=O)CO)C[C@@H]3O[C@H]1C[C@H](N)[C@@H](O)[C@H](C)O1`: -72.9% (active).
With `c1ccc(Cn2nc3c(c2-c2ccccc2)-c2oncc2CC3)cc1`, the growth is 102%.
The same measure for `O=C(N/N=C/c1ccc(O)c(O)c1)c1sc2ccccc2c1Cl`: -13.4% (active); for `CN(C)CCCn1c2c(c3ccc(-c4ccn[nH]4)cc3c1=O)C(=O)c1ccccc1-2`: 121%; for `O=C(CN1CCOCC1)Nc1ccc2ncnc(Nc3ccc(Oc4cccc(F)c4)c(Cl)c3)c2c1`: 93.6%.
Regarding `c1cnc2nc3c(cc2c1)oc1ccccc13`, the growth was 101%.
`O=C(Nc1cccc(Cl)c1)c1cc(Cl)ccc1O`: the growth is -17.7% (active).
Consider `NC(=O)c1cccc(-n2ccc3cc(NC(=O)Nc4cc(C(F)(F)F)cc(C(F)(F)F)c4)ccc32)n1`, for which the growth is 76.6%.
The same measure for `Cc1ccc(/C=C/C(=O)c2ccc(N)cc2)c(C)c1`: 99%; for `CCCCCCCCOC(=O)c1ccc(O)c(OC)c1`: 97.7%; for `CC1(C)CN(Cc2ccccc2)CCN1Cc1ccccc1`: 103%.
The same measure for `CCN1C(=O)/C(=c2\sc3n(c2=O)NC2C(N=3)N(CC)C(=O)N2CC)c2ccccc21` (stereo not given): 65.8%; for `COc1ccc2c(Nc3ccc(NS(C)(=O)=O)cc3)c3ccccc3nc2c1`: -70.4% (active); for `COc1ccc(C(=O)c2cc3c(N)c(C(=O)Nc4cccc(OC)c4)sc3nc2C)cc1`: 27.9%.
The same measure for `Clc1ccc2c(c1)c(-c1ccccc1)nc1nncn12`: 102%; for `COc1cc(/C=N/NC(=O)c2ccccc2Nc2cccc(C(F)(F)F)c2)ccc1O`: 136%; for `Cc1ccc(C2CC(c3cccc(Nc4ccncc4)c3)=NN2c2ccccc2)cc1` (stereo not given): -64.6% (active).
`Cc1ccc(C2C3CC4CCCCC4N3[C@@]3(C(=O)Nc4cc(Cl)ccc43)C2C(=O)c2nc3ccccc3[nH]2)cc1` (stereo not given in full): the growth is 59.7%.
The same measure for `CCCc1cc2c(cc1Br)OCO2`: 98%; for `S=c1[nH]cccc1-c1nnc2n1Nc1nc3ccc(Cl)cc3cc1CS2`: 96.1%; for `O=S(=O)(c1cccc(NC2=Nc3cccc4cccc2c34)c1)N1CCCC1`: 75.2%.
The same measure for `COc1ccccc1OCC(=O)N1CCCCCC1`: 114%.
As to `Cc1ccc(C(c2c(O)c3cc(Br)ccc3[nH]c2=O)c2c(O)c3cc(Br)ccc3[nH]c2=O)cc1`, the growth was 90.2%.
The same measure for `CSc1nc(O)c(-c2ccccc2)c(=O)[nH]1`: 103%.
The same measure for `CS(=O)(=O)c1ccc(-c2cc(-c3nnc(SCC(=O)Nc4ccc(C(=O)/C=C/c5ccc(Cl)cc5)cc4)n3-c3ccccc3)c3ccccc3n2)cc1`: 107%; for `Cn1/c(=N/NC(N)=S)ccc2ccccc21`: 117%.
The same measure for `CC(Oc1ccc(C(=O)NS(=O)(=O)C(C)(C)C)cc1C(F)(F)F)c1ccc(Oc2ccccc2)cn1` (stereo not given): 35.5%; for `NC(=O)c1cccc(-c2cc(C(N)=O)ccc2Cl)c1`: 34.5%.
Turning to `CCCC/C(=N\N=C(N)N)c1ccc(F)cc1`, the growth is 1.07% (active).
For `CC[C@H](C)[C@@H]1NC(=O)[C@H](Cc2ccc(O)cc2)N(C)C(=O)[C@H](Cc2ccccc2)NC(=O)CN(C)C(=O)[C@@H]2CCCN2C(=O)[C@@H](Cc2ccccc2)N(C)C(=O)[C@H](CC(C)C)NC1=O`, the growth was -50.4% (active).
The same measure for `BrC(Br)(Br)c1cnc2ccccc2n1`: 90.2%.
The same measure for `CCNC(=O)c1[nH]cc(-c2ccc(OC)cc2)c1-c1cc(OC)cc(OC)c1`: 98.6%.
As for `C=C1C(=O)O[C@H]2[C@H]1CC/C(CNC(=O)/C=C/c1ccccc1F)=C\CC[C@@]1(C)O[C@@H]21`, the growth is 54.7%.
The same measure for `O=C(O)CCCCCCCCCCCCCCC(=O)O`: 103%.
The same measure for `O=C1c2ccccc2C(=O)c2c(NCCN=Cc3ccccc3O)cccc21`: 108%; for `O=C(Nc1ccc(Nc2ncccn2)cc1)NC1C=c2ccccc2=CC1` (stereo not given): 102%; for `COc1cc2nc(Cc3ccc(C)cc3)[nH]c(=O)c2cc1OC`: 123%.

(Values after PubChem BioAssay (NCI).)
